High-throughput results as filed in PubChem BioAssay.
In the library only some 4.4% were active in any assay of this set; here they are far more common.
PfHsp90 yeast 2: growth inhibition of PfHsp90-expressing yeast, primary screen, antimalarial PfHsp90 inhibitor project, S. cerevisiae, BacTiter-Glo luminescence, single point, set 2 | BacTiter-Glo ATP, 48 h; yeast lacking PDR1 and PDR3 efflux regulators | inhibition, % at 9.4 µM | 0.32% of 310,000 active;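 active means every replicate shows inhibition above about 80%, whatever the replicate mean, limit read from the data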;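 further: 0% = DMSO neutral controls and 100% = 20 µM radicicol positive controls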
SKKanGAS inh: S. pyogenes SKKanGAS growth inhibitors in kanamycin, primary screen, streptokinase expression inhibitor project, SKKanGAS strain, BacTiter-Glo luminescence; 6 h; AID 1662, 2009; 1.3% of 300,000 active; inhibition, % at 7.5 µM;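 active means mean replicate score, as percent of positive control median, at least 50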;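 further: strain carries kanamycin resistance gene driven by streptokinase promoter and grows in 40 µg/ml kanamycin; loss of luminescence reflects streptokinase promoter inhibition or plain growth inhibition; 0% = median of DMSO wells and 100% = positive control at its reference dose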
TIM10 inh: growth inhibitors of isogenic TIM10 control yeast, primary screen, counter-screen for tim10-1 yeast inhibitor project, luminescence, uHTS; S. cerevisiae TIM10 strain growth, BacTiter-Glo luminescence, 24 h; inhibition, % at 10 µM; 1.4% of 330,000 active; AID 463195, 2010;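 active means inhibition of 40% or more at the single tested concentration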;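 further: wild-type TIM10 isogenic control strain grown at permissive 25 °C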
tim10-1 inh: growth inhibitors of tim10-1 mutant yeast, primary screen, luminescence, uHTS | S. cerevisiae tim10-1 ts strain growth, BacTiter-Glo, 24 h | inhibition, % at 20 µM | 2.2% of 330,000 active;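 active means inhibition of at least 40%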;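 further: mutant grown at 25 °C; 0% = DMSO wells with yeast and 100% = wells holding no yeast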
tim23-1 inh: growth inhibitors of tim23-1 mutant yeast, primary screen, luminescence, uHTS | S. cerevisiae tim23-1 growth, BacTiter-Glo luminescence, 24 h | inhibition, % at 20 µM | 1.3% of 330,000 active | AID 463212, 2010;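 active means growth inhibition of the mutant yeast at or above 50%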;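 further: temperature-sensitive mutant grown at 25 °C; plate controls were DMSO-treated mutant yeast for no effect and medium wells lacking yeast for full effect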
tim23-1 confirm: tim23-1 mutant yeast growth inhibitors, confirmation, luminescence, single concentration; S. cerevisiae tim23-1 growth, BacTiter-Glo luminescence, 24 h; inhibition, % at 20 µM; shares compounds with tim23-1 inh; 83% of 4,400 active;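 active means inhibition above about 39% in either of two replicate wells at 20 µM, limit read from the data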;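 further: temperature-sensitive tim23-1 mutant grown at 25 °C; 0% = DMSO wells with yeast and 100% = medium wells without yeast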
Active calls of the source: *; . = no result given.

SMILES	PfHsp90 yeast 2	SKKanGAS inh	TIM10 inh	tim10-1 inh	tim23-1 inh	tim23-1 confirm
CC(C)c1nnc(NC(=O)CCS(=O)(=O)Cc2ccccc2)s1	-11	-4	10	-26	-6	.
Cc1cccc(OCc2nnc(SCC(=O)N3c4ccccc4CCc4ccccc43)o2)c1	-31	5	13	17	33	.
COc1ccc(C(=O)Nc2nc3ccccc3s2)c(OC)c1	58	53*	20	33	63*	75*
COc1cc(C(=O)NCCC2=CCCCC2)cc(OC)c1OC	-24	3	-8	12	18	.
C[C@@H]1O[C@@H](O[C@@H]2[C@@H](O)[C@H](OCCc3ccc(O)c(O)c3)O[C@H](CO)[C@H]2OC(=O)/C=C/c2ccc(O)c(O)c2)[C@H](O)[C@H](O)[C@H]1O	-3	.	-8	-10	-8	.
CCOC(=O)c1nnn(-c2ccccc2)c1C	-10	-5	7	10	11	.
CC(=O)c1ccc(NC(=S)NC(=O)/C=C/c2ccco2)cc1	-7	7	10	6	4	.
CS/C(Nc1cc(Cl)ccc1Cl)=C(/C#N)C(=O)c1ccco1	-5	54*	25	33	59*	52*
O=C1c2ccccc2C(=O)c2c1cccc2-n1nnc2ccccc21	-18	3	-3	-19	1	.
COc1ccc(CN2C[C@]3(CO)O[C@@H](CO)C[C@@H]3S2(=O)=O)cc1	28	.	-10	14	33	.
CC(C)c1ccc(/C=C/C(=O)N2CCOCC2)cc1	13	-5	19	15	11	.
Cc1ccc(S(=O)(=O)N2[C@@H](c3cccc(C)c3)C(C(=O)O)=C[C@H]2C(C)(C)C)cc1	-10	.	5	1	5	.
Cn1c(=NC(=O)CCl)sc2ccccc21	-60	-3	13	34	57*	36
COc1cc(CN2CCN(c3cccc(C)c3C)CC2)cc(Br)c1O	.	3	21	26	55*	45*
Cn1c(=O)c2[nH]c(Cc3cccc4ccccc34)nc2n(C)c1=O	-9	.	.	.	.	.
CCCC(=O)NC(c1ccc(Cl)cc1)c1ccc2cccnc2c1O (stereo unspecified)	115*	58*	-23	-4	60*	60*
Cc1nn(Cc2c(Cl)cccc2Cl)c(C)c1NC(=O)c1sc2ccccc2c1Cl	-34	-3	6	15	-14	.
N/C(=N\OC(=O)/C=C/c1ccccc1)c1cccnc1	0	-9	10	28	16	.
O=C(COC(=O)c1cccc(Cl)c1)NCc1ccccc1	.	.	-11	9	6	.
CS(=O)(=O)Cc1cccc(C(=O)NC2CCSc3ccccc32)c1 (stereo unspecified)	-9	2	-7	19	4	.
Cc1ccc(C)c(S(=O)(=O)N2CCCOC2CNC(=O)C(=O)NCCc2ccccc2)c1 (stereo unspecified)	8	5	3	7	7	.
O=C1C=C(c2ccc3[nH]ccc3c2)C[C@@H](c2ccc(Cl)cc2)C1	-67	.	27	34	52*	46*
CC1CC(NC(=O)c2c(O)nc3sccn3c2=O)CC(C)(C)C1 (stereo unspecified)	-63	50*	-2	-15	64*	-12
CC(C)C1Cc2c(sc3ncnc(NN)c23)CO1 (stereo unspecified)	-38	7	7	30	52*	27
O=C1CS/C(=N/N=C/c2ccccc2)N1Cc1ccco1	9	-2	-9	-15	13	.
SMILES	PfHsp90 yeast 2	SKKanGAS inh	TIM10 inh	tim10-1 inh	tim23-1 inh	tim23-1 confirm
Cc1ccc(NC(=O)c2ccc(OCc3c(C)noc3C)cc2)cc1C	22	.	30	-26	59*	56*
CSc1nc2nc3c(cc2c(=O)n1-c1ccccc1C)CCCC3	23	-7	10	17	55*	44*
Cc1c([N+](=O)[O-])cnc(Sc2ccccc2)c1[N+](=O)[O-]	-23	-7	-12	27	75*	73*
CCCCCN1CC(=O)N2C(C)c3[nH]c4ccccc4c3C[C@H]2C1=O (stereo partly specified)	14	2	8	33	40	.
CC(C)=CCc1c([C@@H]2CCc3ccc(O)cc3O2)cc2c(c1O)OC(C)(C)C=C2	.	26	11	22	30	.
O=c1c(O)c(-c2ccccc2)oc2cc(O)cc(O)c12	17	.	-7	-7	58*	61*
O=C(NC(=S)NCCc1ccccc1)c1cccc(Cl)c1	-1	0	32	33	52*	46*
NC(=S)NNc1cccc2cccnc12	-2	7	17	20	58*	19
COc1ccccc1C(=O)Nc1nc2ccccc2s1	29	48	35	35	58*	48*
OCC(CO)(CO)N=Cc1cc(Br)ccc1O	-57	4	14	30	59*	56*
O=C(Oc1ccc(O)cc1)C12CC3CC(CC(C3)C1)C2	-24	24	25	-19	63*	66*
Cc1ccc(C(=O)/C=C/c2ccc(-c3ccccc3[N+](=O)[O-])o2)cc1	6	-3	39	37	31	.
COc1cccc2sc3cc(NCc4ccc5c(c4)OCO5)ccc3c(=O)c12	0	.	17	-33	68*	56*
Cc1ccc(C(=O)NNC(=O)c2ccncc2)cc1[N+](=O)[O-]	1	.	6	4	14	.
CN(Cc1ccco1)c1ncnc2ccc(-c3ccc4c(c3)OCO4)cc12	-10	.	7	22	51*	42*
CCOC(=O)/C(C#N)=C1/CCCCCN1C	-23	0	7	0	9	.
COc1ccc(CC(=O)OCC(=O)NCc2ccc3c(c2)OCO3)cc1OC	.	.	-5	10	24	.
O=C(NCC(=O)N1CCN(C/C=C/c2ccccc2)CC1)c1ccc(OC(F)F)cc1	-16	.	-10	-6	-7	.
CC1c2[nH]c3ccccc3c2CCN1C(=O)Nc1ccccc1 (stereo unspecified)	-29	-6	24	10	64*	50*
CC[C@]12c3[nH]c4cc(CCC(=O)N(C)C)ccc4c3CCN1C(=O)[C@@H](CC(=O)NCC13CC4CC(CC(C4)C1)C3)C[C@@H]2C(=O)N1CCN(C(=O)c2ccco2)CC1	18	.	0	16	35	.
CC(C)Cn1c(/C=C/c2ccccc2)nc2ccccc21	-10	-1	39	39	56*	46*
COc1ccc(N2C(=O)CC(NCc3cccs3)C2=O)cc1 (stereo unspecified)	-24	0	1	-4	55*	13
CCCCCc1ccc(OCCCC[n+]2ccc(C)cc2)c(CCCCC)c1	-60	-15	-240	-6	53*	15
Cc1ccoc1C(=O)Nc1ccc2ccccc2c1	25	0	29	31	54*	50*
COc1ccc(C=C2C(=O)c3ccccc3C2=O)cc1O	-18	6	36	34	40	.
C/C(=N\NC(=O)c1ccccc1OCc1ccc(F)cc1)c1ccccn1	5	.	-9	-25	4	.
